Source: PubChem (The Scripps Research Institute Molecular Screening Center)
COUP-TFII inh – NR2F2 transcriptional activity inhibitors, primary screen, cell-based, luciferase reporter, HEK293T, luminescence; HEK293T NGFI-A luciferase reporter; inhibition, % at 8.6 µM; 370,000 compounds, 0.7% hits; AID 686940, 2013;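 active means inhibition above a per-plate cutoff, mean inhibition of test wells between control levels plus 3 SD, cut at about 38% in these data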;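 further: cells cotransfected with COUP-TFII expression vector driving the NGFI-A reporter; 0% = median of COUP-TF2 test wells and 100% = reporter-only cells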
GalR3 antagonist – GalR3 antagonists in HEK293 cells, primary screen, cell-based, fluorescence readout. Galanin receptor type 3 (Homo sapiens), O60755. HEK293 GalR3-CNG cAMP membrane potential fluorescence; galR3 body fused to GalR1 C-terminus. 360,000 compounds, 0.44% hits. inhibition, % at 3 µM. AID 651719, 2012;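 active means inhibition above the screen-wide average plus 3 SD, cut at about 13% in these data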;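 further: forskolin and galanin both at EC90 stimulate the cells; cAMP rise reported by CNG channel membrane potential dye signal; 0% = forskolin plus galanin with DMSO and 100% = forskolin alone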
NR5A2 inv ag – LRH-1 (NR5A2) inverse agonists, primary screen, cell-based, luminescence, HEK293T, StAR-luciferase reporter | Nuclear receptor subfamily 5 group A member 2 (Homo sapiens), O00482 | LRH-1 transfected, 24 h | inhibition, % at 3.6 µM | 360,000 compounds, 0.13% hits | AID 602396, 2012;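 active means inhibition above the mean inhibition of all tested compounds plus 3 SD, cut at about 73% in these data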;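 further: 0% = DMSO wells and 100% = reporter-only cells lacking LRH-1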
NCOA1 inh – SRC1 coactivator transcriptional activity inhibitors, primary screen, cell-based, luminescence | Nuclear receptor coactivator 1 (Homo sapiens), Q15788 | HEK293 GAL4-SRC1 luciferase reporter | inhibition, % at 3.6 µM | 360,000 compounds, 0.12% hits | AID 588354, 2011;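 active means inhibition above the campaign mean plus 3 SD, with each screening campaign given its own cutoff, cut at about 60% in these data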;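 further: 0% = DMSO treated cells and 100% = gossypol at 36 µM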
SRC2 inh – inhibition of GAL4-SRC2 driven luciferase reporter, primary screen, SRC2 inhibitor project, cell-based, luminescence; inhibition, % at 9 µM; HEK293 GAL4-SRC2 luciferase reporter; 370,000 compounds, 0.17% hits;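 active means inhibition above the mean inhibition of all tested compounds plus 3 SD, set per campaign, cut at about 52% in these data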;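 further: 0% = DMSO treated cells and 100% = cells given Gossypol at 36 µM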
Target sequence (Q15596 whole entry, looked up, the tested form may be a part): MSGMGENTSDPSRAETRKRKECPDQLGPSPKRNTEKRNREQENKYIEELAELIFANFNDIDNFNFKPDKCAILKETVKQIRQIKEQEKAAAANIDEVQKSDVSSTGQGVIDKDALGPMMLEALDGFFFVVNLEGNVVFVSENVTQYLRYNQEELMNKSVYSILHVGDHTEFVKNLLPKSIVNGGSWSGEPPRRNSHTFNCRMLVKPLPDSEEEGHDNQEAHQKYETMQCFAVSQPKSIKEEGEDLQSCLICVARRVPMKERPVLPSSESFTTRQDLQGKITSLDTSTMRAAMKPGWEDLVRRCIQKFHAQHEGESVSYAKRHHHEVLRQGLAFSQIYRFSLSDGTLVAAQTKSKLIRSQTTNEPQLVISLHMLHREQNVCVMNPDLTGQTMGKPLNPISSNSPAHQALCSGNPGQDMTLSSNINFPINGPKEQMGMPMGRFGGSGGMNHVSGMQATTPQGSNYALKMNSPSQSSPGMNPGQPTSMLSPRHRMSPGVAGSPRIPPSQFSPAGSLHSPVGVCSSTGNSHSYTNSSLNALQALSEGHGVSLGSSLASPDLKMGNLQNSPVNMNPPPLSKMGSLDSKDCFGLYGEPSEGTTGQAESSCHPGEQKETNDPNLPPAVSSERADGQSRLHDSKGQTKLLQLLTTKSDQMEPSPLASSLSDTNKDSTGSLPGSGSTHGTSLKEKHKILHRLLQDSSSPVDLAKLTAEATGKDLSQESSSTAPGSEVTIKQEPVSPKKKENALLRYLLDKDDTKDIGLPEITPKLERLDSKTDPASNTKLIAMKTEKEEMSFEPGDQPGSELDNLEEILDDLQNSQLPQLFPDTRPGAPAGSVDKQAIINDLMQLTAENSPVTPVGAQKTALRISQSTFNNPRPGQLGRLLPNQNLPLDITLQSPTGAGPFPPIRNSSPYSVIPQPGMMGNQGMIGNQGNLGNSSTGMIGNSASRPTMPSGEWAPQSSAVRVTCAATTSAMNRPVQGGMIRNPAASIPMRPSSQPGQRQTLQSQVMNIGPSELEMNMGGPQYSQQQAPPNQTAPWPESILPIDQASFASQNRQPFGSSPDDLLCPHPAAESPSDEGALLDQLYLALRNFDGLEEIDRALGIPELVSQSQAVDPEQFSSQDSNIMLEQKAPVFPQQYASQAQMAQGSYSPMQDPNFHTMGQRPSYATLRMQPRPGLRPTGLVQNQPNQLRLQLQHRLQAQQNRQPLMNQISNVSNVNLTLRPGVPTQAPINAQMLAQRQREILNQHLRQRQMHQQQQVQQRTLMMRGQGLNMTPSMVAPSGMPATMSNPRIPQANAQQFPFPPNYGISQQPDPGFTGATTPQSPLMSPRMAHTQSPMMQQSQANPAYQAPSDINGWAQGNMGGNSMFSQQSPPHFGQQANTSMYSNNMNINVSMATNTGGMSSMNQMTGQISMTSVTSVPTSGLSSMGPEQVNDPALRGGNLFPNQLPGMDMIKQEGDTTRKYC
NCOA3 inh – SRC3 coactivator transcriptional activity inhibitors, primary screen, cell-based, luminescence; Nuclear receptor coactivator 3 (Homo sapiens), Q9Y6Q9; HEK293 GAL4-SRC3 luciferase reporter; AID 588352, 2011; 360,000 compounds, 0.17% hits; inhibition, % at 3.6 µM;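 active means inhibition above a per-campaign cutoff, the mean of all compounds plus 3 SD, cut at about 60% in these data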;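 further: 0% = DMSO-treated cells and 100% = gossypol-treated cells at 36 µM; higher means less SRC3-driven luciferase light from the GAL4 reporter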
VP16 Luc counter – Gal4-VP16 luciferase reporter inhibitors, counter-screen for COUP-TFII antagonist project, cell-based, luminescence, HEK293. inhibition, % at 8.5 µM. AID 687007, 2013. shares compounds with COUP-TFII inh. 2,500 compounds, 25% hits; in the data active means inhibition above about 13%
COUP-TFII conf – NR2F2 transcriptional activity inhibitors, confirmation, cell-based, luciferase reporter, HEK293, triplicate; shares compounds with COUP-TFII inh; HEK293 NGFI-A luciferase reporter, luminescence; inhibition, % at 8.5 µM; 2,500 compounds, 45% hits;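 active means mean inhibition over three repeats above a set limit taken from the earlier primary screen, cut at about 38% in these data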;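 further: 100% = cells given the luciferase reporter alone without the COUP-TF2 vector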
* hit, by the source's call; . = no result given. Compounds with a hit are over-represented: about 1.1% of the library has one in this group of screens.

SMILES | COUP-TFII inh | GalR3 antagonist | NR5A2 inv ag | NCOA1 inh | SRC2 inh | NCOA3 inh | VP16 Luc counter | COUP-TFII conf
COC(=O)C1=C(c2ccc(-c3ccccc3)c(F)c2)C[C@@H]2CC[C@H]1N2C(=O)N1CCOCC1 | 70.6* | -0.5 | 40.5 | 28.8 | 25.1 | 30.0 | -9.3 | 36.1
CCCOC(=O)c1ccc(-[n+]2c(-c3ccccc3)cc(-c3ccccc3)cc2-c2ccccc2)cc1 | 54.9* | -11.7 | 58.4 | 21.2 | 36.1 | 40.4 | 22.5* | 48.1*
C#C[C@]1(O)CC[C@H]2[C@@H]3CCC4=Cc5nc6nc7ccccc7n6cc5C[C@]4(C)[C@H]3CC[C@@]21C | -11.1 | . | -3.6 | 2.1 | 5.3 | 6.5 | . | .
O=c1[nH]c(=O)n(-c2ccccc2F)c(O)c1C=NCCC1=CCCCC1 | -3.5 | -3.9 | -16.7 | -7.9 | -4.0 | -3.3 | . | .
C[C@]12CCC(=O)C[C@@H]1CC[C@@H]1[C@@H]2CC[C@]2(C)[C@@H](O)CC[C@@H]12 | 5.6 | -0.6 | 10.4 | -18.3 | 9.7 | 3.8 | . | .
Cc1cc(Br)cn2c(CC(=O)N3CCCCC3)c(-c3ccc(F)cc3)nc12 | 9.4 | -7.4 | 24.1 | . | 1.2 | . | . | .
CCN(CC)c1ccc(/C=C2\C(=O)NC(=O)N(CC3CCCO3)C2=O)cc1 (stereo not drawn) | -1.1 | -0.5 | 30.1 | -9.5 | -9.1 | 0.5 | . | .
COC1CC2C=C(C)C=CC=CC(=O)NC(c3ccccc3)CC=CCCC(O)CC(=O)C2=C1O (stereo not drawn) | 71.8* | -3.9 | 98.9* | 40.5 | -41.8 | 78.1* | 50.1* | 72.5*
CCOc1cc(CNCCc2c[nH]c3ccccc23)cc(Cl)c1OC | -16.4 | -10.2 | 7.3 | 5.1 | 4.3 | 23.1 | . | .
COC(=O)c1ccc(NC(=O)CSc2nc3ccc(N4C(=O)C5C6C=CC(C6)C5C4=O)cc3s2)cc1 (stereo not drawn) | 64.4* | -3.9 | 38.6 | -15.0 | 49.9 | 34.3 | -24.6 | 36.9
O=[N+]([O-])c1ccc(N2CCOCC2)c2c1no[n+]2[O-] | 89.2* | -1.2 | 91.7* | 77.6* | 97.0* | 91.4* | 62.2* | -105.5
Cc1ccc(-c2cc(-c3ccc(C)cc3)[n+](C)o2)cc1 | 68.6* | -7.4 | 65.9 | 48.6 | -6.1 | 53.9 | 6.4 | 56.4*
CN[C@H](C)[C@H](O)c1ccccc1 | . | . | 13.2 | -4.0 | . | -17.6 | . | .
Cc1ccc(-c2cc(-c3ccc(C)cc3)[n+](-c3ccc(C(=O)O)cc3)c(-c3ccc(C)cc3)c2)cc1 | -2.8 | -2.5 | -0.2 | 7.6 | 8.2 | -22.8 | . | .
CCOC(=O)[C@]12Cc3ccc(C)cc3[C@H]1N(C1CCCCC1)C(=O)c1ccccc12 | 50.3* | 5.7 | 51.9 | . | -3.4 | . | 17.5* | 29.7
COc1ccc(C[C@H]2NC[C@H](O)[C@H]2OC(C)=O)cc1 | 89.3* | 0.9 | 102.1* | 94.6* | 70.5* | 92.7* | 20.4* | 83.5*
O=P(Oc1ccc(-c2ccccc2)cc1)(N1CC1)N1CC1 | 1.7 | -3.6 | -6.3 | -9.0 | 12.2 | -48.7 | . | .
CSc1ncc(Cl)c(C(=O)O)n1 (tested in a mixture with another compound) | -11.9 | 0.9 | 1.4 | 1.1 | 23.8 | 17.2 | . | .
O=C(Nc1cccc(Br)c1)c1c(O)c2c(n(Cc3ccccc3)c1=O)CCCC2 | 0.7 | -2.8 | 4.8 | -17.1 | 2.8 | 12.7 | . | .
CCOC(=O)[C@]12Cc3ccccc3[C@H]1N(C(C)C)C(=O)c1ccccc12 | 2.0 | -3.5 | -48.9 | . | 7.9 | . | . | .
COC(=O)C1=C(c2cccc(C#N)c2)C[C@@H]2CC[C@H]1N2C(=O)NCCOc1ccc(OC)cc1 | -4.5 | -3.7 | -22.1 | -9.7 | -10.9 | -1.7 | . | .
COP(=O)(OC)OC=C(Cl)Cl | 9.4 | -5.3 | . | . | -0.6 | . | . | .
CN(C)c1cccc2c(C#N)ccc(N(C)C)c12 | 21.6 | -5.1 | -25.9 | 5.7 | -2.3 | 16.5 | . | .
CCc1ccc(OCC(=O)N2CCN(Cc3ccc4c(c3)OCO4)CC2)cc1 | 5.2 | 6.3 | 24.6 | 3.9 | 8.1 | 13.2 | . | .
O=[N+]([O-])c1ccc(N2CCOCC2)c2cccnc12 | -16.2 | -2.5 | 9.0 | 0.1 | 5.9 | -4.5 | . | .
SMILES | COUP-TFII inh | GalR3 antagonist | NR5A2 inv ag | NCOA1 inh | SRC2 inh | NCOA3 inh | VP16 Luc counter | COUP-TFII conf
C=Cc1cc(OC)c2c(c1)c(=O)oc1c2cc(OC)c2c(O)ccc(C3OC(C)C(O)C(C)(O)C3O)c21 (stereo not drawn) | 59.3* | -5.2 | 27.3 | 34.0 | 66.4* | 38.0 | 24.2* | 26.4
O=C(Nc1ccncc1)c1cccn(Cc2ccccc2)c1=O | 65.8* | 9.9 | 38.4 | 13.9 | 13.8 | 16.4 | -4.7 | 51.2*
C=C1C(=O)O[C@@H]2C[C@@H](C)[C@@H]3C=CC(=O)[C@@]3(C)[C@@H](OC(=O)CC(=O)O[C@H]3[C@@H]4C(=C)C(=O)O[C@@H]4C[C@@H](C)[C@@H]4C=CC(=O)[C@]43C)[C@H]12 | 97.9* | -7.6 | 87.5* | 66.3* | 93.5* | 74.1* | 96.4* | 108.6*
COC(=O)C1=C(c2ccc(-c3ccccc3)c(F)c2)C[C@@H]2CC[C@H]1N2C(=O)N1CCCC1 | 66.9* | -8.1 | 39.7 | 5.3 | 18.6 | 12.5 | -4.6 | 47.1*
CC1(C)C(C(=O)N2CCN(c3ccc(Cl)cc3)CC2)C1(C)C | -1.0 | -11.3 | -15.3 | -21.6 | 6.8 | 7.1 | . | .
CC(C)CC(NC(=O)CCCNC(=O)CCC(=O)OC1O[C@H]2OC3(C)CC[C@H]4[C@H](C)CCC(C1C)C24OO3)C(=O)O (stereo partly drawn) | 45.9* | -8.6 | 84.0* | 43.1 | 22.6 | 72.7* | -2.5 | 45.2*
O=C1C(=O)c2ccccc2-c2ccccc21 | 109.2* | 2.6 | 103.2* | 94.8* | 95.0* | 95.2* | 95.7* | 109.9*
CCN1/C(=C/C=C/C2=[N+](CC)c3ccccc3C2(C)C)C(C)(C)c2ccccc21 | 92.0* | -20.7 | 98.5* | 71.7* | 33.0 | 82.3* | 42.4* | 90.0*
